In all, about 310,000 compounds went through this assay and about 14,000 (4.5%) showed an effect of 50% or more. The effect is printed as a negative number. Only a selection was taken, and strong results are over-represented in it overall.
biological target: human ether-à-go-go-related gene (hERG) potassium channel (human, UniProt Q12809); assay: primary screen, population patch clamp on CHO cells stably expressing hERG; higher = less effect of the substance
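Also: peak tail current of the secondary pulse compared with the same well before compound.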

human ether-à-go-go-related gene (hERG) potassium channel, sequence (Q12809 whole entry, looked up): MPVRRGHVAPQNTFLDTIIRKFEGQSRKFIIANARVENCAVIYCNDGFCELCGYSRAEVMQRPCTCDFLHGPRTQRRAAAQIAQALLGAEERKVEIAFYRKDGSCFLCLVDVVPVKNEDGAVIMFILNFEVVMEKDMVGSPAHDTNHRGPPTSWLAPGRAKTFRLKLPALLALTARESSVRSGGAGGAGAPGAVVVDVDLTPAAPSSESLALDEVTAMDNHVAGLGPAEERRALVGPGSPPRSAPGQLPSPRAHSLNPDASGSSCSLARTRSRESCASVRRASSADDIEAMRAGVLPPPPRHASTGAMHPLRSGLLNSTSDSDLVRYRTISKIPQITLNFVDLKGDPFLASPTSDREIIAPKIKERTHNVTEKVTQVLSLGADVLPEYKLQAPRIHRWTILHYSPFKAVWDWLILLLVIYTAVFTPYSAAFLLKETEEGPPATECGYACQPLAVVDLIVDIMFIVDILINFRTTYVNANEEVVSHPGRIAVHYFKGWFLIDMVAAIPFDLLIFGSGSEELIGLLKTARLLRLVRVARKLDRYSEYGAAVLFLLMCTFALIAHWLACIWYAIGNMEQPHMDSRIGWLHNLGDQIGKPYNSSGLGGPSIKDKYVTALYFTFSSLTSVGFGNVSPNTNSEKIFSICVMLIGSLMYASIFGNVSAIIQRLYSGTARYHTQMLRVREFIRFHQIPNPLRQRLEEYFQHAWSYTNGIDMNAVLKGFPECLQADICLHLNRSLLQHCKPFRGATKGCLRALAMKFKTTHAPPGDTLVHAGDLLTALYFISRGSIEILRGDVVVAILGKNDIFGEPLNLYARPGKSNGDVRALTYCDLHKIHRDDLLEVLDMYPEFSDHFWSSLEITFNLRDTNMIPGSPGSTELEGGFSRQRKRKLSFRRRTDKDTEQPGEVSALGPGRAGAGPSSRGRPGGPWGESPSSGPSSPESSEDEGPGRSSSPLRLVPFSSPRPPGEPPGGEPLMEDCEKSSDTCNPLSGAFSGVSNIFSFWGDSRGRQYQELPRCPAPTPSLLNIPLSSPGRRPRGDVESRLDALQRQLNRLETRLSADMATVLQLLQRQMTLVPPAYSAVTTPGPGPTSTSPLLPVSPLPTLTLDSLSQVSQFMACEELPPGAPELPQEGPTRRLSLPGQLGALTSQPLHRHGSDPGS

SMILES | hERG current change (%, negative = inhibition) at 10uM [%]
Cl.OCCCCNCc1cc(Br)ccc1OCc1ccccc1 | -61.8
O=C(Nc1ccc(C(=O)N2CCN(c3ccc(F)cc3)CC2)cc1)C1=CSCCO1 | -38.1
COc1cc(C)c(Cl)c(C)c1S(=O)(=O)NC1CC(C)(C)NC(C)(C)C1 | 7.91
COc1ccc(N(CC(=O)Nc2ccc(F)c(F)c2)S(=O)(=O)c2c(C)[nH]c(=O)[nH]c2=O)cc1 | 19.9
C=CCc1ccccc1OCC(O)CN1CCN(c2ccc(C)cc2)CC1 (stereo not drawn) | -44.7
O=P1(O)C=C(c2ccccc2)OC(c2ccccc2)=C1 | 23.9
O=C(CN(C1CCCCC1)S(=O)(=O)c1ccc(Br)cc1)NCc1ccncc1 | -72.9
O=C(Nc1ccc2c(c1)OCO2)N1CCN(c2cccc(C(F)(F)F)c2)CC1 | -1.15
COc1ccc(-c2nc(CS(=O)CC(=O)NC3CCCCCC3)c(C)o2)cc1 (stereo not drawn) | 10.6
O=C1CC(c2ccc(F)cc2)Cc2nc(N3CCN(c4ccccc4)CC3)ncc21 (stereo not drawn) | 1.48
O=[N+]([O-])c1ccccc1NCc1ccc(Cl)cc1 | -19.5
O=S(=O)(Nc1cccnc1)c1ccc(F)cc1 | 16.6
CCOc1cc(C(=S)N2CCCCC2)ccc1OCC(=O)NCc1ccccc1 | -31.2
Cc1cc(S(=O)(=O)NCCc2ccccc2)ccc1-n1cnnn1 | -17.1
CCN(CC)CCn1c(SCC(=O)NCc2ccco2)nc2c(sc3ccccc32)c1=O | -68.2
Nc1ccc(C(=O)N/N=C2\CCCc3c2[nH]c2ccccc32)cc1 | 16.2
Cc1cc2occ(CC(=O)N(C)CC(=O)Nc3ccc(F)cc3)c2cc1C | -9.51
O=C(CSc1nnc(-c2ccco2)c(-c2ccco2)n1)c1ccccc1 | 4.5
O=C(O)C(=O)O.c1ccc2c(OCCCCN3CCOCC3)cccc2c1 | 10.7
COCC(C)NCc1cc(Br)ccc1OC.O=C(O)C(=O)O (stereo not drawn) | 8.73

SMILES | hERG current change (%, negative = inhibition) at 10uM [%]
COc1ccc(CSc2ncn[nH]2)cc1[N+](=O)[O-] | 2.83
Cc1ccc(-c2ccc(/C=C3\SC(N4CCOCC4)=NC3=O)o2)cc1 | -64.8
O=c1[nH]c2ccccc2n1CCCN1CCC(n2c(=O)[nH]c3cc(Cl)ccc32)CC1 | -65.5
CCC(C)NC(=O)c1ccc(CSCc2ccc(Cl)cc2)o1 (stereo not drawn) | -38.9
COc1ccccc1CNn1c(-c2cccc(C)c2)nc2ccccc2c1=O | -11
C/C=C/c1ccc(OCCCNCC(C)O)c(OC)c1 (stereo not drawn) | -29.2
CCCCOC1CC(c2ccc(OCc3ccc(OC)cc3)c(OC)c2)N(C)O1 (stereo not drawn) | 3.47
COCCN(C(=O)COC(=O)c1cccc2ccccc12)c1c(N)n(Cc2ccccc2)c(=O)[nH]c1=O | -0.159
[O-][n+]1c2ccccc2c2n1CCN1CCOC21c1ccc(Cl)cc1 (stereo not drawn) | -42.3
O=C(C1CCCCC1)N1CC(=O)N2CCc3ccccc3C2C1 (stereo not drawn) | 10.2
COc1cccc(NC(=O)COc2c(F)c(F)c(C(F)(F)F)c(F)c2F)c1 | 8.02
Cc1cc(N)n2nc(-c3ccc(C(C)(C)C)cc3)cc2n1 | 8.26
C=CCNC(=O)C1CC2Cn3c(nc4cc5ccccc5cc43)C2N1C (stereo not drawn) | -16.2
O=C(CSc1nnc(NC(=O)c2c(F)cccc2F)s1)NC1CC1 | 21.9
Cc1sc2ncn(CC(=O)NCCCC(=O)N3CCN(Cc4ccc5c(c4)OCO5)CC3)c(=O)c2c1C | -6.94
CCOc1cc(/C=C2\COc3ccccc3C2=O)ccc1OCC(=O)N(C)C | -10.3
COc1ccccc1C1CC(c2cccs2)=Nc2ccccc2S1 (stereo not drawn) | 14.4
CCN(CCn1cccn1)C(=O)c1cc(COc2c(F)cccc2F)on1 | 0.76
Cc1ccccc1Cn1nc(C)c(NC(=O)c2nc3n(n2)C(C(F)F)CC(C)N3)c1C (stereo not drawn) | 0.0862
CNC(=O)c1ccsc1NC(=O)c1ccc(Cl)s1 | -0.512

SMILES | hERG current change (%, negative = inhibition) at 10uM [%]
O=C(Nc1nc2ccccc2[nH]1)c1cccc(Cl)c1 | 17.5
COCCN(C(=O)CCC(=O)Nc1nccs1)C(C(=O)NC(C)(C)C)c1ccc(C)cc1 (stereo not drawn) | 5.03
CCCCN(CC)CCCNC(=S)Nc1ccc2nc3n(c(=O)c2c1)CCCCC3 | -11.9
Cc1ccc(C2CC(c3cccc(Br)c3)Nc3nnnn32)cc1 (stereo not drawn) | -7.07
CCCn1c(N2CCC(Cc3ccccc3)CC2)nc2c1c(=O)[nH]c(=O)n2C | -51.2
COc1ccc(CNC(=O)COC(=O)/C=C/c2cccc(Br)c2)cc1OC | 30.1
O.[I-].c1ccc2[nH]c(-c3cc[nH+]c4ccccc34)nc2c1 | -12.6
CC1CCCN(CCOCCOc2ccc(Br)cc2Cl)C1.O=C(O)C(=O)O (stereo not drawn) | -71
COc1ccccc1C(=O)NCCC(=O)NCc1ccncc1 | -4.37
CCn1c(COc2ccc(C)cc2)nnc1SCc1ccc(C#N)cc1 | -59.6
CCC(C)c1ccc2oc(-c3ccc(NC(=O)c4ncn[nH]4)cc3)nc2c1 (stereo not drawn) | -1.89
Cc1coc2c(C)c3oc(=O)c(CCC(=O)NCCCn4ccnc4)c(C)c3cc12 | -44.4
COc1ccc2c(c1OC)C(=O)N(C(C)C(=O)O)C2=O (stereo not drawn) | 10.1
COc1ccc(Cl)cc1NC(=S)Nc1cccc(C)c1 | 10.3
Clc1ccc(-c2nnc3c4ccccc4nc(N4CCOCC4)n23)cc1Cl | -64.7
COc1cc(SC)ccc1C(=O)Nc1ccc2c(c1)OCCO2 | -18.4
Oc1cccc(C=NCc2ccccc2)c1 | 8.22
CN(C)c1ccc(C2C3C(=O)NC(=O)C3ON2c2ccc(Cl)cc2)cc1 (stereo not drawn) | -64
O=C(NCc1ccc(Cl)cc1)C1=Cc2cc(Cl)ccc2OC1 | -10.2
Nn1c(SCC(=O)N2CCCc3ccccc32)nnc1-c1ccccc1 | 2.21

Source: article PMC4336329 (PLoS ONE, 2015)
